Measured values from PubChem BioAssay AID1159580 (chemical genetic matrix, 2015).
Several values for one entry are separate records, joined by “and”; a condition that tells them apart may be missing. Identical values can stand only once. About 2,000 (36%) of roughly 5,500 compounds were called active. Inconclusive results (about 18%) are left out. No stated cut-off is given here; in the data, active means normalized growth mostly below about 0.91 (no sharp cut-off); inconclusive means no clear call, values can overlap the other calls; inactive means mostly above about 0.92. This is one part of the list.

Assay: chemical genetic growth profiling, strain panel (AID 1159580);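 further: tested at 20 µM; growth read once vehicle control cultures reached saturation at 30 °C; 1 = growth at the plate median or of vehicle wells; lower values mean less growth of the strain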
Settings: S. cerevisiae deletion strains, growth OD

Measured: normalized growth

CC(=O)Oc1ccccc1C(=O)Oc1ccccc1C(=O)O
inactive: locus YAL013W, strain DEP1, hits give low values 0.989 | locus YAL021C, strain ccr4, hits give low values 1.01 | locus YAL026C, strain drs2, hits give low values 1.01 | locus YAL030W, strain snc1, hits give low values 1 | locus YBL061C, strain skt5, hits give low values 1 | locus YBR009C, strain hhf1, hits give low values 1.01 | locus YBR021W, strain FUR4, hits give low values 0.981 | locus YBR023C, strain chs3, hits give low values 0.998 | locus YBR171W, strain sec66, hits give low values 1 | locus YBR229C, strain ROT2, hits give low values 0.992 | locus YBR231C, strain swc5, hits give low values 0.995 | locus YBR279W, strain paf1, hits give low values 1 | locus YCL011C, strain gbp2, hits give low values 1.02 | locus YCL016C, strain dcc1, hits give low values 1 | locus YCL029C, strain bik1, hits give low values 0.98 | locus YCL069W, strain vba3, hits give low values 1 | locus YCR088W, strain abp1, hits give low values 1 | locus YDL005C, strain med2, hits give low values 0.995 | locus YDL035C, strain GPR1, hits give low values 1 | locus YDL040C, strain nat1, hits give low values 1 | locus YDL074C, strain BRE1, hits give low values 1.01 | locus YDL101C, strain DUN1, hits give low values 0.997 | locus YDL134C, strain PPH21, hits give low values 1.02 | locus YDL185W, strain tfp1, hits give low values 0.987 | locus YDL192W, strain arf1, hits give low values 0.993 | locus YDR001C, strain nth1, hits give low values 1.01 | locus YDR069C, strain doa4, hits give low values 0.996 | locus YDR101C, strain arx1, hits give low values 0.994 | locus YDR137W, strain rgp1, hits give low values 1 | locus YDR150W, strain NUM1, hits give low values 0.996 | locus YDR159W, strain sac3, hits give low values 0.962 | locus YDR162C, strain NBP2, hits give low values 1.02 | locus YDR195W, strain ref2 0.962 | locus YDR297W, strain sur2, hits give low values 1.01 | locus YDR318W, strain mcm21, hits give low values 0.986 | locus YDR334W, strain swr1, hits give low values 1 | locus YDR335W, strain msn5, hits give low values 1 | locus YDR388W, hits give low values 0.986 | locus YDR392W, strain spt3, hits give low values 0.954 | locus YDR502C, strain sam2, hits give low values 0.985 | locus YEL003W, strain gim4, hits give low values 1.01 | locus YEL037C, strain rad23, hits give low values 1 | locus YEL061C, strain CIN8 (second series), hits give low values 1.01 | locus YEL061C, strain CIN8, hits give low values 0.999 | locus YER015W, strain faa2, hits give low values 0.997 | locus YER016W, strain bim1, hits give low values 1 | locus YER110C, hits give low values 0.98 | locus YER111C, strain swi4, hits give low values 0.994 | locus YER155C, strain BEM2 (second series), hits give low values 1.02 | locus YER155C, strain BEM2, hits give low values 0.986 | locus YER167W, strain BCK2, hits give low values 0.991 | locus YFR010W, strain ubp6, hits give low values 1.02 | locus YGL078C, strain dbp3, hits give low values 0.977 | locus YGL086W, strain mad1, hits give low values 0.984 | locus YGL167C, strain pmr1, hits give low values 0.996 | locus YGL173C, strain kem1, hits give low values 1.02 | locus YGL227W, strain vid30, hits give low values 0.998 | locus YGL240W, strain doc1, hits give low values 0.978 | locus YGL248W, strain PDE1, hits give low values 0.992 | locus YGL253W, strain hxk2, hits give low values 0.996 | locus YGR078C, strain PAC10, hits give low values 1.01 | locus YGR135W, strain pre9, hits give low values 0.999 | locus YGR229C, strain SMI1, hits give low values 1.01 | locus YGR252W, strain gcn5, hits give low values 0.966 | locus YHR013C, strain ard1, hits give low values 1.01 | locus YHR027C, strain rpn1, hits give low values 0.985 | locus YHR030C, strain SLT2, hits give low values 0.991 and 0.986 | locus YHR079C, strain IRE1 (second series), hits give low values 0.983 | locus YHR079C, strain IRE1, hits give low values 0.995 | locus YHR094C, strain hxt1, hits give low values 0.98 | locus YHR129C, strain ARP1, hits give low values 1 | locus YHR142W, strain chs7, hits give low values 1.01 | locus YHR200W, strain rpn10, hits give low values 0.97 | locus YIL066C, strain RNR3, hits give low values 0.982 | locus YIL073C, strain SPO22, hits give low values 0.975 | locus YIL125W, strain kgd1, hits give low values 0.977 | locus YIR030C, strain dcg1, hits give low values 0.983 | locus YJL092W, strain hpr5, hits give low values 1.01 | locus YJL095W, strain BCK1 (second series), hits give low values 0.997 | locus YJL095W, strain BCK1, hits give low values 1.01 and 1 | locus YJL115W, strain asf1, hits give low values 1.01 | locus YJL129C, strain trk1, hits give low values 1.01 | locus YJL134W, strain LCB3, hits give low values 0.992 | locus YJL154C, strain vps35, hits give low values 1 | locus YJL164C, strain tpk1, hits give low values 0.996 | locus YJL166W, strain qcr8, hits give low values 1.01 | locus YJL168C, strain set2, hits give low values 0.981 | locus YJL187C, strain SWE1 (second series), hits give low values 0.993 | locus YJL187C, strain SWE1, hits give low values 1.01 | locus YJR043C, strain POL32, hits give low values 0.995 | locus YJR066W, strain TOR1, hits give low values 0.905
